# Compound activity (PubChem)
# Most compounds without a hit are left out; they make up all but 0.55% or so of the library.
# EPAC1 ag: qHTS for Agonist of cAMP-regulated guanine nucleotide exchange factor 3 (EPAC1): primary screen; AID 720707, 2013; Rap guanine nucleotide exchange factor 3 (Homo sapiens), O95398; 0.073% of 360,000 active; EPAC1 agonist qHTS, biochemical assay; response scale: 100% = response to 6.5 mM cAMP; Potency, µM (highest dose often 154 µM), for inactives: at the top dose activation, actives largely listed as activators; note: nearly all actives have a fitted effect of over 60% in size
#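 Nucleotide exchange by EPAC1 (100 nM) on Rap1B–BODIPY-GDP (250 nM) in the presence of 50 uM GDP is tracked fluorescently at 480/540 nm over 30 min. Signals are normalized to a 6.5 mM cAMP control.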
# GLP1R cytotox: qHTS of GLP-1 Receptor Inverse Agonists: Cytotox Screen; HEK293 cAMP-luciferase reporter cells, luminescence, 24 h; Potency, µM (titrated, usually from 38.3 µM), inactives show at the highest dose activity change, negative = inhibition, hits mostly inhibitors; 0.13% of 410,000 active; AID 624418, 2012;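 note: loss of luciferase light is scored as toxicity; % is set by controls: 0 for no effect and ±100 for the full control effect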
#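 Luminescence readout: signal drop marks cytotoxicity. Plated cells grew 12 h at 37 °C, 5% CO2, received 23 nL compound for 24 h, then got luciferase reagent, read after 12 min at RT.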
# EPAC2 agonist: qHTS for Agonist of cAMP-regulated guanine nucleotide exchange factor 4 (EPAC2): primary screen | EPAC2 activation, biochemical qHTS; response scale: 100% = 6.5 mM cAMP response | Potency, µM (top dose mostly 154 µM), for the others: at the top dose activation, most hits filed as activators | 0.079% of 360,000 active; note: nearly all actives have a fitted effect of over 50% in size
#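 qHTS, titration series. 100 nM EPAC2 / 250 nM Rap1B-BODIPY-GDP / 50 uM GDP; RT; ex 480/em 540 nm, 5-min reads to 30 min. Norm. to 6.5 mM cAMP = activation.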
# USP1 inh: Inhibitors of USP1/UAF1: Primary Screen; Potency, µM (top dose mostly 57.1 µM), for the others: at the highest dose activity change, negative = inhibition, actives largely listed as inhibitors; recombinant USP1/UAF1, Ub-Rhodamine cleavage fluorescence; AID 743255, 2014; Ubiquitin carboxyl-terminal hydrolase 1 (Homo sapiens), O94782; 0.23% of 390,000 active; note: % is set by controls: 0 for no effect and ±100 for the full control effect; nearly all actives have a fitted effect of over 60% in size
# Target sequence (O94782 whole entry, looked up): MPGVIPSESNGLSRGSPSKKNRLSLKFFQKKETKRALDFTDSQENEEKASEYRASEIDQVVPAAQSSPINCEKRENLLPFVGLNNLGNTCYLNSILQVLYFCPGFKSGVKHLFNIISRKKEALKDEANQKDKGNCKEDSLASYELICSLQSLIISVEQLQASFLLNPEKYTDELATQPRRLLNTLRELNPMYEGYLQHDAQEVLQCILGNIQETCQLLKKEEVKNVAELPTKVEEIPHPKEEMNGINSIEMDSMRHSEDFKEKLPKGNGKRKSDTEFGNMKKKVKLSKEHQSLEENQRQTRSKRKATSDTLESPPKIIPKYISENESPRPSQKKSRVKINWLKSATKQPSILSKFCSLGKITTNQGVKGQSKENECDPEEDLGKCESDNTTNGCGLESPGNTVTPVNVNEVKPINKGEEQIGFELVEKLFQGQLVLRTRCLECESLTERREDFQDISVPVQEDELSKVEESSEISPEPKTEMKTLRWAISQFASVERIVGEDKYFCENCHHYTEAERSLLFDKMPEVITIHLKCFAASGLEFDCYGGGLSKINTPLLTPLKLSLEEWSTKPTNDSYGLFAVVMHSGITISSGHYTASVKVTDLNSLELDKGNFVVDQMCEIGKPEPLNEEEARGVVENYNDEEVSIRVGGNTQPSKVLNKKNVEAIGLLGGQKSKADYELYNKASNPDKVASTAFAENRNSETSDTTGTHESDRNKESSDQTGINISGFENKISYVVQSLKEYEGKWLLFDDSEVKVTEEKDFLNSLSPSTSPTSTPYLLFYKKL
#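 Step one: compound is pinned into 1nM USP1/UAF1 in HEPES pH 7.8 buffer with TCEP. Step two: 15 min room-temperature incubation. Step three: Ub-Rho (150nM final) starts cleavage, tracked by fluorescence over six one-minute reads.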
# EPAC2 antag: qHTS for Antagonist of cAMP-regulated guanine nucleotide exchange factor 2 (EPAC2): primary screen; Rap guanine nucleotide exchange factor 4 (Homo sapiens), Q8WZA2; EPAC2 GEF exchange of Rap1B-BODIPY-GDP, fluorescence; Potency, µM (doses to about 114 µM), inactives show top-dose activity, negative = inhibition, usual class: inhibitors; 0.18% of 360,000 active; note: % is set by controls: 0 for no effect and ±100 for the full control effect; nearly all actives have a fitted effect of over 45% in size
# EPAC1 antagonist: qHTS for Antagonist of cAMP-regulated guanine nucleotide exchange factor 3 (EPAC1): primary screen. Rap guanine nucleotide exchange factor 3 (Homo sapiens), O95398. EPAC1 GEF assay, Rap1b-BODIPY-GDP exchange fluorescence. Potency, µM (doses to about 115 µM), without a hit: top-dose activity change, negative = inhibition, hits mostly inhibitors. 0.14% of 360,000 active;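 note: plate controls were vehicle for no effect and positive control for full effect; nearly all actives have a fitted effect of over 50% in size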
# * = called active by the depositor; i = inactive; ? = inconclusive; . = no result given; [ ] = dose if it differs, or a comment. Calls come from the whole dose curve; as a rule, active = well fitted curve in the direction sought with a large enough effect; inconclusive = small, poorly fitted or top-dose-only effect, or another doubt; inactive = no such curve, though single readings can be large; an effect the other way counts as inactive or inconclusive. Potency is the fitted concentration of half-maximal effect.
SMILES,EPAC1 ag,GLP1R cytotox,EPAC2 agonist,USP1 inh,EPAC2 antag,EPAC1 antagonist
CNC(=S)N/N=C/c1c(C)cccc1Cl,3%,?,10%,9%,0%,-18%
C=CC(=O)N1C/C(=C/c2ccc(Cl)cc2)C(=O)/C(=C\c2ccc(Cl)cc2)C1,-11%,3.2µM*,3%,-22%,3%,?
CCOc1cc(/C=N/NC(=O)c2ccc3c(c2)OCCO3)cc(Br)c1O,-5%,19%,9%,-21%,12%,71µM*
COc1ccc(/C(O)=C/c2nc3ccccc3n(-c3ccccc3)c2=O)cc1,1%,15%,89µM*,?,104%[57.1 µM],25%
COC(=O)c1sc(N2C(=O)C(=O)/C(=C(/O)c3ccccc3)C2c2ccco2)nc1C (centres undefined),-4%,-23%,-4%,-11%,2%,-3%
CC(=O)Nc1ccc(C(=O)OCC(=O)NCc2ccccc2)cc1,6%,-18%,11%,7%,-16%,-22%
O=C1C=C(Nc2ccccc2)c2ccccc2C1=O,-6%,?,-14%,13µM*,-1%,-9%
CCOc1ccc(C(=O)N2CCC(c3nnc(-c4ccccc4OC)o3)CC2)cc1,.,0%,.,-27%,.,.
O=C1C(=C(c2ccccc2)c2ccccc2)Nc2ccccc21,9%,?,6.3µM*,-17%,-35%,-8%
CCOC(=O)c1cc(-c2ccccc2)n(CCCC(=O)Nc2cccc(C)c2C)c1C,.,-25%,.,-13%,.,.
Cc1ccc(NS(=O)(=O)c2cccc3cccnc23)c(Cl)c1,9%,-5%,9%,-9%,28µM*,12%
COc1ccc2c(Cl)c(C(=O)N/N=C/c3ccc4c(c3)OCO4)sc2c1,3%,-21%,2%,-26%,-2%,-1%
COc1cc2cc(CNc3ccccc3)c(=O)n(CC(=O)Nc3cccc(Cl)c3C)c2cc1OC,.,5%,.,?,.,.
Cc1[nH][nH]c(=O)c1C(c1c(C)[nH][nH]c1=O)c1cn(Cc2cccc3ccccc23)c2ccccc12,16%,?,6%,14µM*,4%,89µM*
CCOc1ccccc1CNC(=O)CSc1n[nH]c(-c2ccccc2Cl)n1,.,4%,.,-10%,.,.
CCCCOc1ccc(Br)cc1/C(C)=N/NC1=NCCN1,5%,4.5µM*,-5%,-19%,-17%[57.1 µM],-5%
CC1=NOC(=O)/C1=C\c1ccc(-c2ccc(Br)cc2)o1,-15%,?,-4%,?,?,?
COc1ccc(C2CC(c3cccs3)=NN2c2ccc(C=O)cc2)cc1 (centres undefined),89µM*,i,14%,?,22%,109%
O=C(NCc1ccc(Cl)cc1)c1ccc2c(c1)N(Cc1ccccc1F)C(=O)c1ccccc1S2=O (centres undefined),.,-9%,.,-23%,.,.
Cc1nc2ccc(N)cc2c(=O)n1Cc1ccc(Cl)cc1,2%,73%,4%,3%,-4%,-1%
CCc1ccc(S(=O)(=O)Nc2cc(SCC(=O)O)c(O)c3ccccc23)cc1,?,1%,10%,?,?,89µM*
COc1cccc2cc(/C(=N/O)c3ccccc3)oc12,6%,3%,23%,0%,50µM*,-19%
N/C(CCS(=O)(=O)c1ccc(Cl)cc1)=N\OC(=O)c1ccccc1C(F)(F)F,4%,10µM*,12%,-4%,-1%,2%
COc1cccc(CNC(=O)Cc2c(C(=O)O)c(C)cn2C)c1,.,-8%,.,-9%,.,.
Cc1ccc(C(=O)NN2C(=O)/C(=C/c3cn(C)c4ccccc34)SC2=S)cc1,100µM*,-6%,4%,-25%,17%,-1%
SMILES,EPAC1 ag,GLP1R cytotox,EPAC2 agonist,USP1 inh,EPAC2 antag,EPAC1 antagonist
COc1ccc(C)cc1S(=O)(=O)Nc1cccc(-c2ccc(N3CCCC3)nn2)c1,.,-4%,.,-15%,.,.
O=C1c2cc(CO)cc(O)c2C(=O)c2c(O[C@@H]3OC(CO)[C@@H](O)[C@@H](O)[C@@H]3O)cccc21 (some centres undefined),-8%,2%,2%,-2%,-13%,1%
Cn1c(SCc2ccccc2)nccc1=O,-8%,-10%,-6%,-19%,14%,5%
O=C1CCn2c1c(O)c1ccccc1c2=O,13%,i,32%,5µM*,1%,0%
CC1CN(C(=O)CCC(=O)NCc2ccccc2)c2ccccc2S1 (centres undefined),0%,-9%,14%,-24%,50µM*,10%
Cc1ccc(NC(=O)CSc2nccn2C2CCCC2)cc1Cl,.,2%,.,-20%,.,.
O=c1[nH]nc(CNc2ccc(O)cc2)c2ccccc12,10%,-23%,0%,?,7%,35µM*
C/C(=N\NC(=S)NC(C)C)c1ccc2c(c1)OCCO2,-9%,4.5µM*,4%,-9%,7%,0%
CCOc1ccc(NC(=O)c2c(C)nn(-c3ccc(F)cc3)c2-n2cccc2)cc1,.,-8%,.,-19%,.,.
Cn1c(=S)c2[nH]c(SCCN)nc2n(C)c1=O,4%,3.2µM*,-1%,-8%,2%,-9%
Cc1ccc(C)c(N2CCN(C(=O)c3c4c(nc5ccccc35)C(=O)N(C3CCCCC3)C4)CC2)c1,.,10%,.,?,.,.
Cc1ccc(Cl)cc1N1CCN(Cc2nnc(-c3ccc4c(c3)OCO4)o2)CC1,.,1%,.,-17%,.,.
CCc1ccc2c(c1)NC(=O)C2(C)Cc1ccc(C(F)(F)F)o1 (centres undefined),-24%,-17%,-10%,.,20µM*,-21%
Clc1ccc(/C=N/NC(=Nc2ccccc2)c2ccccn2)c(Cl)c1,10%,10µM*,0%,-17%,1%,3%
COc1ccc(Oc2c(C(F)(F)F)oc3c(CN4CCCC(C)C4)c(O)ccc3c2=O)cc1 (centres undefined),.,1%,.,18%,.,.
O=C(NN=Cc1ccc(O)c(O)c1)c1ccccc1,-1%,-17%,6%,.,1%,-8%
